PubChem BioAssay
Results filed as inconclusive are left out. Calls of active or inactive are those of the source.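 The calls were made as follows, unless noted: active = inhibition above the screen-wide mean plus 3 SD, about 51%; inactive = the rest.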

Legend:
[1] = yeast TOR pathway RPL19A-GFP modulators, primary screen, cell-based, S. cerevisiae, multiplex flow cytometry (AID 1862; in the data active = percent of DMSO control GFP below about 86%;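 also: lower values mimic rapamycin by blocking the RPL19A rise seen in DMSO cells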); settings: S. cerevisiae RPL19A-GFP strain, flow cytometry fluorescence, 3 h; at 10 µM; stronger effect = lower value
[2] = modulators of MEP2-GFP levels in yeast, primary screen, S. cerevisiae, multiplex flow cytometry (AID 1867;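 active = GFP response, as percent of the DMSO control, above the screen-wide mean plus 3 SD, about 139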;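 also: median GFP channel fluorescence of barcode-gated MEP2-GFP cells measured by flow cytometry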); settings: S. cerevisiae MEP2-GFP strain, 3 h, at 10 µM, stronger effect = higher value, 100% means same as DMSO wells
[3] = modulators of CIT2-GFP expression in yeast, primary screen, S. cerevisiae, GFP fusion, multiplex flow cytometry (AID 1870;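 active = percent response above a set limit, the screen-wide mean plus 3 SD, cut at about 130% in these data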;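 also: barcoded CIT2-GFP strain pooled with four other GFP strains with rapamycin as positive control; median GFP fluorescence per well over plate mean of DMSO wells so 100% = DMSO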); settings: 3 h, at 10 µM, stronger effect = higher value
[4] = modulators of LAP4-GFP expression in yeast, primary screen, S. cerevisiae, multiplex flow cytometry (AID 1873;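 active = GFP signal, as percent of the solvent control, above the screen mean plus 3 SD, about 149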); settings: 3 h, at 10 µM, stronger effect = higher value
[5] = modulators of AGP1-GFP expression in yeast TOR pathway, primary screen, cell-based, multiplex flow cytometry, S. cerevisiae (AID 1887;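 active = GFP signal above the screen-wide mean plus 3 SD, that is over about 124.5% of the solvent control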;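 also: AGP1-GFP fusion strain of S. cerevisiae within a five-strain barcoded multiplex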); settings: 3 h, at 10 µM, stronger effect = higher value
[6] = inhibitors of CD8+ T cell-vesicle binding, pilot screen, LFA-1/ICAM-1 modulator project, MLPCN validation set, flow cytometry (AID 2523;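 active = response below a set limit, under 55% cells CD8-positive and vesicle-bound, and CD8 cells' 90th-percentile brightness under 279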;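 as to vesicle binding response: mean PE anti-B7-1 fluorescence of CD8+ cells relative to row control; 100% = QL9-loaded vesicles with DMSO vehicle in the same plate row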); settings: 2C mouse CD8+ T cells, at 7 µM, stronger effect = lower value; double positive events: measured here: CD8+/vesicle+ event percentage
[7] = molecular target: Integrin beta-1 (Homo sapiens) + Integrin alpha-4 (Homo sapiens) (UniProt P13612+P05556); assay: inhibition of HUTS-21 binding to VLA-4, pilot screen, VLA-4 allosteric modulator project, U937 cells, HUTS-21 mAb, flow cytometry, validation set (AID 2674;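 active = inhibition above 50%, about 3 SD of the validation set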;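 also: antibody binding induced by the VLA-4 ligand LDV present at three times its Kd; 0% = LDV ligand with antibody and no compound and 100% = antibody without LDV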); settings: HUTS-21 LIBS mAb binding, at 6.7 µM, stronger effect = higher value, binding induced by LDV ligand
Chain of Integrin beta-1 (Homo sapiens) + Integrin alpha-4 (Homo sapiens) (P05556 whole entry, looked up): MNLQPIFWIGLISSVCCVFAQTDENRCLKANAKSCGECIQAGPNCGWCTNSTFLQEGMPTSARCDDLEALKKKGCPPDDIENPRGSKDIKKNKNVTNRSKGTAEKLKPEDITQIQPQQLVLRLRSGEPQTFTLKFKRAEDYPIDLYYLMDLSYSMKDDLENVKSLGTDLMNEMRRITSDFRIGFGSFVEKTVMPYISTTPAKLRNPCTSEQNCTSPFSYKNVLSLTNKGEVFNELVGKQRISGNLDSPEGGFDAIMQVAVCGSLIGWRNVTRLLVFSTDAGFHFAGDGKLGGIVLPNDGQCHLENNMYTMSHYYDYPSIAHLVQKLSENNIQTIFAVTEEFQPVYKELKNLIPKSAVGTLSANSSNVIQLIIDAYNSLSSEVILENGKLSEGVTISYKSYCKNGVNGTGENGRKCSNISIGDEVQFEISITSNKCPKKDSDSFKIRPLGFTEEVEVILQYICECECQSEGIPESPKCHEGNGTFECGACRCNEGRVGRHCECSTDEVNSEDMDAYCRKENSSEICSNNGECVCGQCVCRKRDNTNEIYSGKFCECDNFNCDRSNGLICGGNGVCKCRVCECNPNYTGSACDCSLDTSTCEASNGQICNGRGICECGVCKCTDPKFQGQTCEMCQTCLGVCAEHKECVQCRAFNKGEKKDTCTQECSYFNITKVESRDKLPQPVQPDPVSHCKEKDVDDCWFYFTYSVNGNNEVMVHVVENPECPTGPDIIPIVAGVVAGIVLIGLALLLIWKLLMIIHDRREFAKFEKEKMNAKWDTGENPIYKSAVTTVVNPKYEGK
Chain of Integrin beta-1 (Homo sapiens) + Integrin alpha-4 (Homo sapiens) (P13612 whole entry, looked up): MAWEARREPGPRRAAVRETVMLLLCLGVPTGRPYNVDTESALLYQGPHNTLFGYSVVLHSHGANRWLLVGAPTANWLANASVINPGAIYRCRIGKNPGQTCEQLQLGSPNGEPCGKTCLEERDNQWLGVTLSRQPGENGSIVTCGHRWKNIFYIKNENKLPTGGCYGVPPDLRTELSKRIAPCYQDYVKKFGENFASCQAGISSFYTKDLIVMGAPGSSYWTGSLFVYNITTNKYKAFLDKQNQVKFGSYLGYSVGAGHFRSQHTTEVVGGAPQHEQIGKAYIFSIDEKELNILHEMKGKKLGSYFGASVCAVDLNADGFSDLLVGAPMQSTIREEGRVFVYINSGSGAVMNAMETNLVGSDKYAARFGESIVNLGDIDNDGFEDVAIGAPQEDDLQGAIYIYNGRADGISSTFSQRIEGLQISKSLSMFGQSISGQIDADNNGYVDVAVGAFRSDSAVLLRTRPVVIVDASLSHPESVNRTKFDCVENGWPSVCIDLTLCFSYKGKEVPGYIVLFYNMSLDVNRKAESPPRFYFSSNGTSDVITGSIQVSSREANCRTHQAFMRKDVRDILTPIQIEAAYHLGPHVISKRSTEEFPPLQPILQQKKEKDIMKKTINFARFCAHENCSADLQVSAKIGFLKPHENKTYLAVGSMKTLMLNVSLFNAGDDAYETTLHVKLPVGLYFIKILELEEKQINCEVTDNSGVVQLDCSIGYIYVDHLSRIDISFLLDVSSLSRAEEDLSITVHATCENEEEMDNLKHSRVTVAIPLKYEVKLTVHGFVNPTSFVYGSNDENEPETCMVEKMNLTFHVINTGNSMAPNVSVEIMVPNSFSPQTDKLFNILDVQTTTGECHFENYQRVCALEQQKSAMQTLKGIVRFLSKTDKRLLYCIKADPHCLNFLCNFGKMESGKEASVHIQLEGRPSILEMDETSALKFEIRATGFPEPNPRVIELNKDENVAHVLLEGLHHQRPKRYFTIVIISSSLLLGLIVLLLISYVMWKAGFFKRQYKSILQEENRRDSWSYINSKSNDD

[8] = superoxide lowering in aged yeast cells, pilot screen, validation compound set (AID 2706;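 active = superoxide response below 65% of plate, a cut near 3 SD across the whole screen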;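 also: yeast exposed to compound for one week at 30 degrees C before staining; 100% = mean of all compound wells on the same plate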); settings: S. cerevisiae aging, superoxide DHE fluorescence; at 10 µM, stronger effect = lower value
[9] = molecular target: Beta-adrenergic receptor kinase 1 (Homo sapiens) (UniProt P25098); assay: GRK2 binders displacing RNA aptamer, biochemical, validation, human GRK2, bead flow cytometry (AID 488806;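 active = aptamer binding inhibition above 30%, about 3 SD of noise from non-fluorescent compounds; inactive = inhibition at or below 30%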); settings: bead-bound GRK2, FAM-aptamer displacement, at 10 µM, stronger effect = higher value
Chain of Beta-adrenergic receptor kinase 1 (Homo sapiens) (P25098 whole entry, looked up): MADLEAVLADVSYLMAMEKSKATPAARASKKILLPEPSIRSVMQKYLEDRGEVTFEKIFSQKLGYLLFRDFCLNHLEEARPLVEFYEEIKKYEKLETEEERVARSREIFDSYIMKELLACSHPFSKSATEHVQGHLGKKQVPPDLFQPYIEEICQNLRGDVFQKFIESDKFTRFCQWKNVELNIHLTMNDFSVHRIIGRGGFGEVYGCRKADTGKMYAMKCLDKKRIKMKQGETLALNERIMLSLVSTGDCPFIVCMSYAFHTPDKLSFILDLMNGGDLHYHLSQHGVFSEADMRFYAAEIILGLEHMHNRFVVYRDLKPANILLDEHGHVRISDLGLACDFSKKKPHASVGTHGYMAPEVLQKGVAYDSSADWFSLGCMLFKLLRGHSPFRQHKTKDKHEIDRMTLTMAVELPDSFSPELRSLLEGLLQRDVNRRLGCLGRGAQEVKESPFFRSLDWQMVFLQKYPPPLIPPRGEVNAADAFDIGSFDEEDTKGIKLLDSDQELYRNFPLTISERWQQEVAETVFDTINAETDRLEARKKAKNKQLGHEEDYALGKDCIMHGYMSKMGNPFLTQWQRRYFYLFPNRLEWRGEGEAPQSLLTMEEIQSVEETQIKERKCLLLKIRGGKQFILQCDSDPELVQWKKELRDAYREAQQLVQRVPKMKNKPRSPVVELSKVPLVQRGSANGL

[10] = molecular target: AP-2 complex subunit beta (Homo sapiens) (UniProt P63010); assay: inhibitors of arrestin peptide binding to AP2, pilot screen, biochemical, validation set, GST-AP2 beads, flow cytometry (AID 504541;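 active = inhibition above 54%, about 3 SD of non-fluorescent compounds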;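 also: AP2 carries R879A mutation and is captured from E. coli lysate; bead-bound FITC arrestin peptide fluorescence measuring arrestin peptide binding to AP2; 0% = DMSO wells and 100% = excess unlabeled arrestin peptide control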); settings: FITC arrestin peptide, at 10 µM, stronger effect = higher value, AP2 beta2 appendage fragment, R879A mutant
Chain of AP-2 complex subunit beta (Homo sapiens) (P63010 whole entry, looked up, the tested form may be a part, one chain of several): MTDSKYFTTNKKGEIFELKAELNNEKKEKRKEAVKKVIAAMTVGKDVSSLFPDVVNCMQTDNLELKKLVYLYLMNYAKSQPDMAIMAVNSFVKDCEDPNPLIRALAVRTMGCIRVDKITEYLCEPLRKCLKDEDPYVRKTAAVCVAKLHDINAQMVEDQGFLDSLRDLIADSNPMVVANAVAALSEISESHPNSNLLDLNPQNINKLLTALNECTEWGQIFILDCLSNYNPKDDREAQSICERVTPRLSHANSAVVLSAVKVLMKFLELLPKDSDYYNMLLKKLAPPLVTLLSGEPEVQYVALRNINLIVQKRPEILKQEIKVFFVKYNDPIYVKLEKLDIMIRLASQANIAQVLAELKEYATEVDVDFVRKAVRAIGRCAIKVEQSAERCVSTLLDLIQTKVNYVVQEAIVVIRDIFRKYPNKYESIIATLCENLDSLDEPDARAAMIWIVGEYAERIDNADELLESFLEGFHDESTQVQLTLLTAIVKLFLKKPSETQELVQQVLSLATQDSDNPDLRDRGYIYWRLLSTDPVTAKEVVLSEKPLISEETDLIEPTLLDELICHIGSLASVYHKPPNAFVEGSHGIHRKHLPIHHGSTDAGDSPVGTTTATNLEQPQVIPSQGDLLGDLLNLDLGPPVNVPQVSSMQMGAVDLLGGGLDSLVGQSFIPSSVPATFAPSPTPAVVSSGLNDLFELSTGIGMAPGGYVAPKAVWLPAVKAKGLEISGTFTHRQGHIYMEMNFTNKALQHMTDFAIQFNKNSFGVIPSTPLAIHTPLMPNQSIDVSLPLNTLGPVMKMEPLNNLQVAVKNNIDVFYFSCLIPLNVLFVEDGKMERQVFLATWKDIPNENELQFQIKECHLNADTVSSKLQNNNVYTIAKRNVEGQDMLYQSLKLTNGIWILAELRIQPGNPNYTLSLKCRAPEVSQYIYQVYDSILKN

[11] = yeast V-ATPase proton transport modulators, S. cerevisiae, pHLuorin, HTS validation (AID 504600; in the data active = response above about 15%;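 also: plate controls were DMSO for no effect and reference compound for full effect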); settings: S. cerevisiae pHLuorin cytosolic pH, at 10 µM, stronger effect = higher value
[12] = tested on: anti-desmoglein-3 scFv antibody binding to human DSG3; assay: inhibitors of anti-DSG3 scFv binding to DSG3, pilot screen, biochemical, validation compound set, bead-based, flow cytometry (AID 588368;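 active = binding below the plate cutoff, the plate median minus 3 SD, with a reading above zero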;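 also: signal is the median channel fluorescence of bead-bound GFP antibody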); settings: Protein G beads, DSG3-Fc, scFv-GFP binding, at 10 µM, stronger effect = lower value
[13] = inhibitors of fungal efflux pumps CDR1, CDR2, MDR1, pilot screen, validation compound set, multiplex, phenotypic (AID 588506;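 active = efflux inhibition above 0.42, the validation set average plus 4 SD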;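 also: Nile Red retained in cells so higher fluorescence means more efflux inhibition; 0 = negative control wells and 1 = enniatin B 25 µM full block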); settings: S. cerevisiae pump-expressing triplex, Nile Red efflux flow cytometry; at 10 µM; stronger effect = higher value; the pumps come from Candida albicans
[14] = molecular target: ATP-binding cassette sub-family B member 6 (Homo sapiens) (UniProt Q9NP58); assay: ABCB6 transporter inhibitors, pilot screen, K562-ABCB6 cells, flow cytometry, validation set (AID 588550); settings: K562-ABCB6 porphyrin accumulation, 1 h, at 10 µM, stronger effect = higher value;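 also: 0% = DMSO wells and 100% = benzethonium chloride 70 µM positive control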
Chain of ATP-binding cassette sub-family B member 6 (Homo sapiens) (Q9NP58 whole entry, looked up): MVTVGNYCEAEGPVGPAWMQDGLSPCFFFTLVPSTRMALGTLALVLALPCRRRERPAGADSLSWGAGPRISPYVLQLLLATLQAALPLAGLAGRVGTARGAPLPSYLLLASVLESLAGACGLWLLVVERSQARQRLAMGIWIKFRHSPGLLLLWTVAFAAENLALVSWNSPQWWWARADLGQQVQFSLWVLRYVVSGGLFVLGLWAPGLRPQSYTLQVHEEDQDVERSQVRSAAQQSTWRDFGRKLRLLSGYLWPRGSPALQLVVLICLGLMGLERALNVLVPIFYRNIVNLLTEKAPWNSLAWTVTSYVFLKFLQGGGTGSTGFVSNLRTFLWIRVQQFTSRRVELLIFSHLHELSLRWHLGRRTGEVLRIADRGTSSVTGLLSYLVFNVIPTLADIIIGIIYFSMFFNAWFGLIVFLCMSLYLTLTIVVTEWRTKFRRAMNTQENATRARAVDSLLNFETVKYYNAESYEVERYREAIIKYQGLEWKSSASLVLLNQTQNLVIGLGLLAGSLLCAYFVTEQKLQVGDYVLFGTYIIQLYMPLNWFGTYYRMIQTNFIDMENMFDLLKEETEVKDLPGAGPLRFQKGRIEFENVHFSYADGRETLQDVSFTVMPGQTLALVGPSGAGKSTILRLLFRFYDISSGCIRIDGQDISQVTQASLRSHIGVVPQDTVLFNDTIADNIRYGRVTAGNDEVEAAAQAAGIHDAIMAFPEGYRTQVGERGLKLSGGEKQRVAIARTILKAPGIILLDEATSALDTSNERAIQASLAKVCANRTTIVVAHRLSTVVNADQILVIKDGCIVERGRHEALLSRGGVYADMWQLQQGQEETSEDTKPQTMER

[15] = promoters of myeloid differentiation in arrested cells, primary screen, cell-based, GFP/MAC1 double positive, flow cytometry, validation set (AID 588685;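 active = differentiation response of at least 50%, scaled between solvent and reference control, from cells with both markers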;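 also: compound exposure lasts four days before antibody staining and flow analysis; 0% = DMSO wells and 100% = 5 µM fulvestrant positive control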); settings: ER-HoxA9 marrow cells, stronger effect = higher value, normalized: vehicle 0, fulvestrant 100

| Compound | percent of DMSO control GFP [1] | GFP response vs DMSO [2] | percent response of DMSO control [3] | GFP response vs DMSO [4] | GFP response, % of DMSO [5] | double positive events [6] [%] | vesicle binding response [6] | inhibition [7] | superoxide response (% of plate) [8] | aptamer binding inhibition [9] | inhibition [10] | response [11] | binding (% of control) [12] | efflux inhibition (fraction of control) [13] | inhibition [14] | differentiation response [15] |
| --- | --- | --- | --- | --- | --- | --- | --- | --- | --- | --- | --- | --- | --- | --- | --- | --- |
| Cc1ncc([N+](=O)[O-])n1CC(C)O (stereo not drawn) | 101% (inactive) | 103% (inactive) | 103% (inactive) | 99.4% (inactive) | 97.3% (inactive) | 52.2 | 149% (inactive) | 8.15% (inactive) | 100% (inactive) | 9% (inactive) | -6.78% (inactive) | -2.48% (inactive) | 100% (inactive) | 0.14 (inactive) | 8% (inactive) | -9.89% (inactive) |
| COc1ccc2oc(=O)c(-c3nc(C)cs3)cc2c1 | 98% (inactive) | 101% (inactive) | 96.9% (inactive) | 106% (inactive) | 88.2% (inactive) | 54.8 | 204% (inactive) | 9.09% (inactive) | 89.3% (inactive) | 6% (inactive) | -7.03% (inactive) | -3.63% (inactive) | 92.6% (inactive) | -0.05 (inactive) | 7% (inactive) | -1.82% (inactive) |
| CC(=O)O[C@]1(C(C)=O)CC[C@H]2[C@@H]3C=C(Cl)C4=CC(=O)CC[C@]4(C)[C@H]3CC[C@@]21C | 99.3% (inactive) | 89.7% (inactive) | 102% (inactive) | 84.3% (inactive) | 97.2% (inactive) | 48.7 | 201% (inactive) | -20.8% (inactive) | 108% (inactive) | -1% (inactive) | -12.8% (inactive) | -0.6% (inactive) | 105% (inactive) | -0.12 (inactive) | 9% (inactive) | -9.89% (inactive) |
